Results: PubChem BioAssay (NCATS)
Records with an inconclusive call do not appear. Entries that show only a call come without a potency. Unmarked numbers belong to inactive results. Calls of active or inactive are those of the source. Calls come from the whole dose curve; as a rule, active = well fitted inhibition curve with a large enough effect; inconclusive = small, poorly fitted or top-dose-only effect; inactive = flat fitted curve, though single readings scatter. *1 amine or outer side, *2 acyl side, *3 side chain or, on linkers, in order; H or OH if unused. Where a SMILES comes first, the peptide text is derived from it. Bridges are numbered along the chain shown (N, C = ends). [ ]: non-standard residue; d: D form. X4 = CC(C)=CCc1cc(C(O)C(N[*:1])C(=O)[*:2])ccc1O; NMeY = CN[CH](Cc1ccc(O)cc1)C(=O)O

experiment: P-glycoprotein substrates identified in KB-8-5-11 adenocarcinoma cell line, qHTS therapeutic library screen (AID 1346987); conditions: KB-8-5-11 (P-gp overexpressing) viability, CellTiter-Glo, 72 h; series mostly up to 44.5 µM; note: nearly all actives have a fitted effect of over 65% in size
How it was run: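 Luminescence from CellTiter-Glo, read 5 min after addition, quantified survival of KB-8-5-11 (P-gp-overexpressing) cells exposed to compounds for 72 h. AC50 was derived from concentration-response curves.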
Potency is the fitted concentration of half-maximal effect.

Compound	Potency	outcome	activity change, negative = cytotoxicity
O=C1Nc2ccccc2C(O)(c2ccccc2)C1O (centres undefined)	inactive	–	–
CCC(C)C1NC(=O)C2CCCN2C(=O)C(NC(C)=O)C(C)OC(=O)C(Cc2ccc(OC)cc2)N(C)C(=O)C2CCCN2C(=O)C(C(C)C)NC1=O (centres undefined) (Ac-TPIVP[NMeY](Me); ester 1-C; configuration not given here)	inactive	–	–
O=C(/C=C/c1cccc(S(=O)(=O)Nc2ccccc2)c1)NO	2.82 µM (active)	–	–
CC(=O)N[C@@H](C(=O)O[C@H]1CCC(C)(C)[C@@H]2CCC3=C(COC3=O)[C@@]12C)C(C)C	inactive	–	–
C[C@@H](Oc1cc(-n2cnc3ccc(OC4CCN(C)CC4)cc32)sc1C(N)=O)c1ccccc1C(F)(F)F	0.206 µM (active)	–	–
C=C(C(=O)O)C1CC(O)C2(C)CCCC(=C)C2C1 (centres undefined)	inactive	–	–
CCC(C)C(=O)OC1CC(O)C23C4OCC5(C(O)CC2C1(C)C(O)O4)C3C(=O)C(O)C1(C)C(O)(c2ccoc2)CC2OC251 (centres undefined)	inactive	–	–
COC(=O)CCC(=O)OC[C@]1(C)CCC[C@@]2(C)C3CC[C@]4(C)C=CC3(CCC12)C4 (some centres undefined)	inactive	–	–
COCC1OC(OC(C)(C)C2CCC3(C)C=C(C4CCC5C4(C)CC(O)C4OC(C(C)(C)OC6OC(CO)C(O)C(O)C6NC(C)=O)CCC45C)CCC3O2)C(NC(C)=O)C(O)C1O (centres undefined)	–	inactive [at 9.29 µM]	–
COc1ccc(CCO[C@@H]2CCCC[C@H]2N2CC[C@@H](O)C2)cc1OC	inactive	–	–
C[C@@H]1O[C@@H](O[C@@H]2[C@@H](O[C@@H]3O[C@@H](C)[C@H](O[C@@H]4OC[C@H](O)[C@H](O[C@@H]5OC[C@@H](O)[C@H](O)[C@H]5O)[C@H]4O)[C@@H](O[C@@H]4OC[C@](O)(CO)[C@H]4O)[C@H]3O)[C@H](OC(=O)[C@]34CCC(C)(C)C[C@H]3C3=CCC5[C@@]6(C)C[C@H](O)[C@H](O[C@@H]7O[C@H](CO[C@@H]8OC[C@H](O)[C@H](O)[C@H]8O)[C@@H](O)[C@H](O)[C@H]7O)C(C)(C)C6CC[C@@]5(C)[C@]3(C)C[C@H]4O)OC[C@H]2O)[C@H](O)[C@H](O)[C@H]1O (some centres undefined)	–	inactive [at 9.29 µM]	–
CC[C@H](NC(=O)[C@H](CS(=O)(=O)CC1CC1)N[C@@H](c1ccc(F)cc1)C(F)(F)F)C(=O)C(=O)NC1CC1	inactive	–	–
CC1=C(CO)C(=O)O[C@@H]([C@@H](C)[C@H]2CC[C@H]3[C@@H]4C[C@H]5O[C@]56[C@@H](O)C=CC(=O)[C@]6(C)[C@H]4CC[C@]23C)C1	2.52 µM (active)	–	–
CC1CCC2(OC1)OC1CC3C4CC=C5CC(O)CC(O[C@@H]6OC[C@@H](O)[C@H](O)[C@H]6O)C5(C)C4CCC3(C)C1(O)C2C (some centres undefined)	inactive	–	–
CC(=O)OC1C(=O)C2(C)C(O)CC3OCC3(OC(C)=O)C2C(OC(=O)c2ccccc2)C2(O)CC(OC(=O)C(O)C(NC(=O)c3ccccc3)c3ccccc3)C(C)=C1C2(C)C (centres undefined)	1.3 µM (active)	–	–
COC1CC(OC2CCC3(C)C(=CCC4C3C(OC(C)=O)C(OC(=O)/C=C/c3ccccc3)C3(C)C(C(C)O)CCC43O)C2)OC(C)C1OC1CC(OC)C(OC2OC(C)C(OC3OC(CO)C(O)C(O)C3O)C(OC)C2O)C(C)O1 (centres undefined)	–	inactive [at 9.29 µM]	–
Fc1ccc2nc(CCC#Cc3ccccn3)cn2c1	inactive	–	–
CC(O)CCC1C(CO[C@@H]2O[C@H](CO)[C@@H](O)[C@H](O)[C@H]2O)CC(O)CC1(C)C (some centres undefined)	inactive	–	–
Cn1cc(S(=O)(=O)c2ccc(Cl)cc2)c2cccc(N3CCNCC3)c21	20.6 µM (active)	–	–
CC1(C)CCC[C@@]2(C)C1[C@H](OC(=O)/C=C/C=C/C(=O)O)C=C1COC(=O)[C@@]12O (some centres undefined)	inactive	–	–

Compound	Potency	outcome	activity change, negative = cytotoxicity
C=C(C)[C@@H]1CC[C@]2(C)CC[C@]3(C)[C@H](CC[C@@H]4[C@@]5(C)CC[C@@H](O)C(C)(C)[C@@H]5CC[C@]43C)[C@@H]12	inactive	–	–
Cc1c[nH]c2nccc(Oc3c(F)cc(Nc4cc(Cl)nc(N)n4)cc3F)c12	1.3 µM (active)	–	–
C[C@@H]1C[C@@H]2O[C@H]2/C=C\C=C\C(=O)Cc2c(Cl)c(O)cc(O)c2C(=O)O1	1.01 µM (active)	–	–
COc1c2c(cc3c1-c1c(cc4c(c1OC)OCO4)CC(C)C(C)C3)OCO2 (centres undefined)	inactive	–	–
NC(=O)Nc1cc(-c2cccc(F)c2)sc1C(=O)NC1CCCNC1 (centres undefined)	8.2 µM (active)	–	–
CC1(C)CC[C@]2(C(=O)O[C@@H]3O[C@H](CO)[C@@H](O)[C@H](O)[C@H]3O)CC[C@]3(C)C(=CCC4[C@@]5(C)C[C@@H](O)[C@H](O)[C@](C)(C(=O)O)C5CC[C@]43C)C2C1O (some centres undefined)	inactive	–	–
Cc1ccc(C(=O)N(CCCN)C(c2oc3cc(Cl)ccc3c(=O)c2Cc2ccccc2)C(C)C)cc1 (centres undefined)	0.517 µM (active)	–	–
O=C(NCc1ccc(S(=O)(=O)c2cc(F)cc(F)c2)cc1)c1ccc2nccn2c1	0.0184 µM (active)	–	–
C[C@]12C=C[C@@]3(CCC4[C@](C)(CO)CCC[C@@]4(C)C3CC1)C2 (some centres undefined)	inactive	–	–
C=C[C@H]1[C@H](O[C@@H]2O[C@H](CO)[C@@H](O)[C@H](O)[C@H]2O)OC=C(C(=O)OC)[C@H]1C/C=C(/C=O)[C@@H]1C(C(=O)OC)=CO[C@@H](O[C@@H]2O[C@H](CO)[C@@H](O)[C@H](O)[C@H]2O)[C@@H]1C=C	inactive	–	–
C=C[C@@](C)(O)CC/C=C(\C)C(=O)O[C@@H]1[C@@H]2O[C@]2(C)[C@H]2[C@H](O[C@@H]3O[C@H](CO)[C@@H](O)[C@H](O)[C@H]3O)OC=C[C@@]12O	inactive	–	–
CC(C)=CCc1cc(C(O)C2NC(=O)CNC(=O)C(Cc3c[nH]c4ccccc34)NC(=O)C3CCCN3C(=O)CNC(=O)C(C(C)C)NC(=O)CNC2=O)ccc1O (centres undefined) (cyclo(G[X4]GVGPW); configuration not given here)	–	–	-0.495% [at 9.29 µM]
NCCCNc1ccc(Nc2nccc(Nc3cc(C4CC4)[nH]n3)n2)cc1	1.3 µM (active)	–	–
C[C@@H]1O[C@@H](OC[C@H]2O[C@@H](Oc3cc(O)cc4c3C(=O)C(O)(Cc3ccc(O)cc3)O4)[C@H](O)[C@@H](O)[C@@H]2O)[C@H](O)[C@H](O)[C@H]1O (some centres undefined)	inactive	–	–
CC(=O)NC[C@H]1CN(c2ccc(N3CCN(C(=O)CO)CC3)c(F)c2)C(=O)O1	inactive	–	–
Cc1csc(NC(=O)c2ccc(COc3cccc(Cl)c3)o2)n1	inactive	–	–
COc1ccc([C@@]2(O)c3c(ccc(CC=C(C)C)c3O)NC(=O)[C@@H]2OC)cc1	inactive	–	–
CC1(C)CC[C@]2(C(=O)OC3OC(CO)C(O)C(O)C3O)CC[C@]3(C)C(=CCC4[C@@]5(C)CC[C@H](OC6OC(C(=O)O)C(O)C(OC7OC(CO)C(O)C(O)C7O)C6O)C(C)(C)C5CC[C@]43C)C2C1 (some centres undefined)	–	inactive [at 9.29 µM]	–
CCNC(=O)C1OC(n2cnc3c(N)nc(NCCc4ccc(CCC(=O)O)cc4)nc32)C(O)C1O (centres undefined)	inactive	–	–
